The text below walks through data of article PMC4336329 (PLoS ONE, 2015).

Among all 310,000 compounds or so, about 2,200 (0.71%) showed an effect of 50% or more. The effect is printed as a negative number. The sample as a whole holds a higher share of strong results than the screen did.

Sequence of human ether-à-go-go-related gene (hERG) potassium channel (Q12809 whole entry, looked up): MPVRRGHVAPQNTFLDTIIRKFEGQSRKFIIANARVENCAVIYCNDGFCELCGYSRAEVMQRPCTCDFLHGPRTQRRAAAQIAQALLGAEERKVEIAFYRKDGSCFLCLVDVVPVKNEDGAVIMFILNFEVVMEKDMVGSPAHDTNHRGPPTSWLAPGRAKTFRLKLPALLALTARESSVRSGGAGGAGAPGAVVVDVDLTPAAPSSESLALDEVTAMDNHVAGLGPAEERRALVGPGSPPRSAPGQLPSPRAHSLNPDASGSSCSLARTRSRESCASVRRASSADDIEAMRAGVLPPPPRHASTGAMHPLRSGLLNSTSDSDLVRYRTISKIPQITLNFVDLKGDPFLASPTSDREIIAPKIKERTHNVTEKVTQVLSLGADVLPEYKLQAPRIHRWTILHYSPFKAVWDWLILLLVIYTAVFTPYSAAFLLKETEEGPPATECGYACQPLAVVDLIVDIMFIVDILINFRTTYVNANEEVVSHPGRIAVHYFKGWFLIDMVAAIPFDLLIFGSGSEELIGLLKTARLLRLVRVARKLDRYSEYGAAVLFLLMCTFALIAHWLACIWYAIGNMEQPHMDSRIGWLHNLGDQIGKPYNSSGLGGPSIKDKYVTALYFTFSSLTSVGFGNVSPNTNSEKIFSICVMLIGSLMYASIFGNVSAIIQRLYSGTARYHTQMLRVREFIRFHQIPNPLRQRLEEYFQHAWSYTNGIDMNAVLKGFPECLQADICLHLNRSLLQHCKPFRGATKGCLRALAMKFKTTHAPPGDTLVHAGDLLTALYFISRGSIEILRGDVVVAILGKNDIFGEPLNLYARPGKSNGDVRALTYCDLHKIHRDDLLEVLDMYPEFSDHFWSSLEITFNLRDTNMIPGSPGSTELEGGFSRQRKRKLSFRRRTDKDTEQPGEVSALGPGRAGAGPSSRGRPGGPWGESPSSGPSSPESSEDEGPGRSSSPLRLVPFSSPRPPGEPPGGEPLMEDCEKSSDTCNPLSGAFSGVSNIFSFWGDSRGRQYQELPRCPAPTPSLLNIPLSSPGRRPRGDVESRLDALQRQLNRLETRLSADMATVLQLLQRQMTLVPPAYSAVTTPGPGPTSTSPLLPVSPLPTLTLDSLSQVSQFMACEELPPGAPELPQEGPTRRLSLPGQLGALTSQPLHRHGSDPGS

The assay concerns the target human ether-à-go-go-related gene (hERG) potassium channel (human, UniProt Q12809). In words: primary screen, population patch clamp on CHO cells stably expressing hERG; higher = less effect of the substance.
Turning to `Cc1ccc(S(=O)(=O)N2CCN(S(=O)(=O)c3ccc(C)cc3)C2c2ccccc2)cc1`, the “hERG current change (%, negative = inhibition) at 1uM” value is given as 3.23%.
As to `O=C(COc1ccccc1Cl)NC(=S)Nc1ccc(CN2CCOCC2)cc1`, the “hERG current change (%, negative = inhibition) at 1uM” value is recorded as 15.7%.
For `COc1ccc(NC(=O)N2CCN(c3ccc([N+](=O)[O-])cc3)CC2)cc1OC`, the “hERG current change (%, negative = inhibition) at 1uM” value was -63.2%.
Regarding `O=C(CN1CCN(CC(=O)Nc2ccc(OCc3ccccc3)cc2)CC1)Nc1ccc(F)cc1`, the “hERG current change (%, negative = inhibition) at 1uM” value is -81.5%.
For the compound `COC(=O)c1ccc(NC(=O)CCN2CCOCC2)cc1`, the “hERG current change (%, negative = inhibition) at 1uM” value was found to be 6.71%.
As for `Cn1nc(C(=O)NCCCN2CCCCC2)c2c1-c1ccccc1SC2`, the figure is -24.8%.
Consider `O=[N+]([O-])c1ccc(C[n+]2cccc3c4ccccc4ccc32)cc1.[Br-]`, for which the “hERG current change (%, negative = inhibition) at 1uM” value amounted to -18%.
With `C/C(=N\NC(=O)CN1CCN(S(=O)(=O)c2ccc(C)cc2)CC1)c1ccncc1`, the “hERG current change (%, negative = inhibition) at 1uM” value is recorded as -77.6%.
On to `Cc1csc2ncnc(NC3CCN(Cc4ccccc4)CC3)c12`, for which the “hERG current change (%, negative = inhibition) at 1uM” value was -35.4%.
As for `CN(C)c1ccc(/C=C(\NC(=O)c2ccccc2)C(=O)NCc2cccnc2)cc1`, the “hERG current change (%, negative = inhibition) at 1uM” value is listed as -0.749%.
Take `CCCCn1c(=N)n(CC(O)c2ccccc2)c2ccccc21.Cl` (centres unmarked): the “hERG current change (%, negative = inhibition) at 1uM” value was -36.7%.
With `Cc1ccc(CCN2CC(C(=O)NCCCN3CCOCC3)CC2=O)cc1` (centres unmarked), the “hERG current change (%, negative = inhibition) at 1uM” value is given as 16.5%.
As for `Cc1ccc(C2=NN(CC(=O)NCCN(CC(C)C)CC(C)C)C(=O)CC2)cc1`, the “hERG current change (%, negative = inhibition) at 1uM” value was -3.88%.
Turning to `COCC(=O)N1CCC(n2nccc2NC(=O)c2ccccc2OC)CC1`, the “hERG current change (%, negative = inhibition) at 1uM” value worked out at 14.1%.
As to `CN(CCC#N)C(=O)COc1ccc(Br)cc1Cl`, the “hERG current change (%, negative = inhibition) at 1uM” value was 3.5%.
Turning to `O=C(N/N=C/c1ccsc1)c1ccccn1`, the “hERG current change (%, negative = inhibition) at 1uM” value stood at 16.7%.
As for `Cc1ccc(S(=O)(=O)Nc2cccc(C(=O)NCc3ccc(S(N)(=O)=O)cc3)c2)cc1`, the “hERG current change (%, negative = inhibition) at 1uM” value is on record as 12.7%.
Take `Cc1ccnc(N2C(=O)OC(C)(C)C2(C)O)c1` (centres unmarked): the “hERG current change (%, negative = inhibition) at 1uM” value is recorded as -0.922%.
Regarding `Cl.O=C1C2C3C=CC(C4CC34)C2C(=O)N1CCCCN1CCN(c2ccc(F)cc2)CC1` (centres unmarked), the “hERG current change (%, negative = inhibition) at 1uM” value is -69.2%.
As to `COc1cccc(-c2cccc(NC(=O)C3CCN(C4CCOCC4)CC3)c2)c1`, the “hERG current change (%, negative = inhibition) at 1uM” value is recorded as -14.6%.
Take `CCn1ccnc1CN1CCC(n2nccc2NC(=O)CCc2ccccc2)CC1`: the “hERG current change (%, negative = inhibition) at 1uM” value is 15.9%.
Consider `CC(C)Cn1c(-c2ccc(F)cc2)n[nH]c1=S`, for which the “hERG current change (%, negative = inhibition) at 1uM” value worked out at 11.6%.
Under `O=C(NC1CC2CCCC(C1)N2Cc1ccccc1)c1ccc([N+](=O)[O-])cc1` (centres unmarked) stands -82.2%; under `O=C(NCc1ccc(Cl)cc1Cl)C(=O)N1CCCCC1`, 7%; under `COc1ccc(F)cc1C(=O)C1CCCN(Cc2cccn2-c2cccnc2)C1` (centres unmarked), 5.09%.
Consider `COc1ccc(C(=O)N2CCN(CCCc3ccccc3)CC2)cc1OC.O=C(O)C(=O)O`, for which the “hERG current change (%, negative = inhibition) at 1uM” value was -61.8%.
